Source: PubChem BioAssay (Tox21)
Results filed as inconclusive are left out. Calls of active or inactive are those of the source. Unless noted, the call rests on the fitted dose curve.

Columns and labels:
[1] = Nuclear factor erythroid 2-related factor 2/antioxidant responsive element (Nrf2/ARE) small molecule agonists: qHTS cell viability counter screen in human keratinocytes (AID 1919968; active means well fitted curve in the direction sought with a large enough effect in the repeat runs; an effect the other way counts as inactive or inconclusive; further: nearly all actives have a fitted effect of over 55% in size)
Procedure, shortened: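 Cells of the KeratinoSens line were plated at 1,500 per well and left for 5 h before compound transfer from DMSO stocks. After a 23 h incubation (37 C, 5% CO2), CellTiter-Fluor was added. Signal was taken as fluorescence intensity 1 h later.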

[2] = molecular target: Gonadotropin-releasing hormone receptor (Homo sapiens) (UniProt P30968); test: Human gonadotropin-releasing hormone receptor (GnRHR) small molecule agonists, calcium flux assay in GnRHR-HEK293 cells (AID 1920063); further: nearly all actives have a fitted effect of over 35% in size
Chain of Gonadotropin-releasing hormone receptor (Homo sapiens) (P30968 whole entry, looked up): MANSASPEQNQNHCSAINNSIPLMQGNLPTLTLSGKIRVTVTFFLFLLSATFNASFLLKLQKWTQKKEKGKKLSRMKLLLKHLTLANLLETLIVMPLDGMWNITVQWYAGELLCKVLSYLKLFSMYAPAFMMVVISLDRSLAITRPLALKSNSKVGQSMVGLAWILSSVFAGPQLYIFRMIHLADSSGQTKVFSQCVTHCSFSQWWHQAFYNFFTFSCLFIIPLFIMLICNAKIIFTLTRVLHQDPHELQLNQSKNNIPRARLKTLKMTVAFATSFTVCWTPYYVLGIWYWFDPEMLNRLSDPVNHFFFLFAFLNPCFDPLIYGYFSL
Procedure, shortened: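 Compounds dissolved in DMSO are pin-transferred onto dye-loaded GnRHR-HEK293 cells, which were seeded 18 h before at 37 C/5% CO2. Calcium signal is read as fluorescence intensity at 1 s intervals for 3 min.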

[3] = molecular target: KiSS-1 receptor (Homo sapiens) (UniProt Q969F8); test: Human kisspeptin (KISS1R) small molecule agonists, calcium flux assay in KISS1R-HEK293 cells (AID 1920064; active means well fitted curve in the direction sought with a large enough effect in the repeat runs; an effect the other way counts as inactive or inconclusive)
Chain of KiSS-1 receptor (Homo sapiens) (Q969F8 whole entry, looked up): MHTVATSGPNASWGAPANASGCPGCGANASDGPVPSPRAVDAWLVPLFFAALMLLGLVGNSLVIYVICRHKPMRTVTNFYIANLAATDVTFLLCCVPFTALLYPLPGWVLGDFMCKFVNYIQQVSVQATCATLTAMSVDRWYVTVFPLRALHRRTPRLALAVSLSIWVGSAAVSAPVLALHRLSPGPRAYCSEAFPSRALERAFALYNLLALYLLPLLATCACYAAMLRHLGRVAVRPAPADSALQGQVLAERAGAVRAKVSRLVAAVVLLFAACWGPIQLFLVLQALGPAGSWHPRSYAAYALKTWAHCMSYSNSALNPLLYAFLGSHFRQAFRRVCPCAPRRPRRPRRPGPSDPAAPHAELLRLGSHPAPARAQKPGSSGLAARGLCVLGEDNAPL
Procedure, shortened: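 Cell line: HEK293, stable human KISS1R. Dye loading 1 h at 37 C after 18 h culture. Read: kinetic fluorescence, 480/540 nm, 3 min at 1 s intervals.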

[4] = G protein-coupled receptor (GPCR) small molecule agonists, calcium flux assay: HEK293 wild type cell line counter screen (AID 1920065)
Procedure, shortened: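 Tox21 10K compounds, 15 concentrations each in triplicate, pin-transferred in DMSO onto dye-loaded cells; kinetic read at 480/540 nm for 3 min, 1 s intervals.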

[5] = p53 small molecule agonists, cell-based qHTS assay with rat liver microsomes: qHTS cell viability counter screen (AID 1963580); further: nearly all actives have a fitted effect of over 45% in size
Procedure, shortened: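 Counter screen for cytotoxicity under metabolic activation: rat liver microsomes and NADPH, 0.5 mg/mL final each, added with compounds to p53RE-bla HCT-116 cells; 16 h at 37 C, then ATP luminescence read.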

[6] = p53 small molecule agonists, cell-based qHTS assay: qHTS cell viability counter screen (AID 1963581); further: nearly all actives have a fitted effect of over 45% in size
Procedure, shortened: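 ATP content measured by luminescence in HCT-116 p53RE-bla cells treated 16 h at 37 C, same wells as the reporter screen.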

[7] = molecular target: 5-hydroxytryptamine receptor 2A (Homo sapiens) (UniProt P28223); test: 5-hydroxytryptamine receptor 2A (HTR2A) small molecule antagonists, cell-based qHTS assay (AID 1963586); further: nearly all actives have a fitted effect of over 45% in size; further: potency means the concentration at half of the fitted maximal effect
Chain of 5-hydroxytryptamine receptor 2A (Homo sapiens) (P28223 whole entry, looked up): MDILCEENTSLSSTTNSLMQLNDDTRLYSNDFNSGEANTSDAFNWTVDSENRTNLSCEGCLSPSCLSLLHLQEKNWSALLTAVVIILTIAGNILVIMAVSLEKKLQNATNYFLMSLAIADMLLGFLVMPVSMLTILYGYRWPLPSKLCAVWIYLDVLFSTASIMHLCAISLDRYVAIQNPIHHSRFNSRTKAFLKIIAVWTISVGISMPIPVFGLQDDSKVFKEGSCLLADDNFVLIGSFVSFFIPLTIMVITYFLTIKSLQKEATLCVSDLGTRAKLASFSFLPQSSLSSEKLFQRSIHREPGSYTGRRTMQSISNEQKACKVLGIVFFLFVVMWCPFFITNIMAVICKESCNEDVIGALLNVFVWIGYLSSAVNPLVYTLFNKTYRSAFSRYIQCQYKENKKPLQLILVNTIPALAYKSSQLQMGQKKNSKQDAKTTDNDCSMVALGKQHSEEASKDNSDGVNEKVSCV
Procedure, shortened: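 CHO cells stably expressing human HTR2A were plated for 18 h at 37 C, then loaded with calcium dye for 1 h. Compounds were preincubated 5 min at room temperature before DOI (4 nM solution) was added. Kinetic fluorescence was read for 3 min.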

[8] = molecular target: 5-hydroxytryptamine receptor 2A (Homo sapiens) (UniProt P28223); test: 5-hydroxytryptamine receptor 2A (HTR2A) small molecule agonists, cell-based qHTS assay (AID 1963587); further: nearly all actives have a fitted effect of over 30% in size
Procedure, shortened: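 HTR2A-CHO cells, plated 18 h at 37 C/5% CO2, dye-loaded 1 h at 37 C; compounds in DMSO added by pin tool (agonist mode). Intracellular calcium flux read as kinetic fluorescence on FDSS over 2 min at 1 s intervals.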

[9] = molecular target: Muscarinic acetylcholine receptor M1 (Homo sapiens) (UniProt P11229); test: Cholinergic receptor muscarinic 1 (CHRM1) small molecule antagonists, cell-based qHTS assay (AID 1963588); further: nearly all actives have a fitted effect of over 40% in size; further: potency means the concentration at half of the fitted maximal effect
Chain of Muscarinic acetylcholine receptor M1 (Homo sapiens) (P11229 whole entry, looked up): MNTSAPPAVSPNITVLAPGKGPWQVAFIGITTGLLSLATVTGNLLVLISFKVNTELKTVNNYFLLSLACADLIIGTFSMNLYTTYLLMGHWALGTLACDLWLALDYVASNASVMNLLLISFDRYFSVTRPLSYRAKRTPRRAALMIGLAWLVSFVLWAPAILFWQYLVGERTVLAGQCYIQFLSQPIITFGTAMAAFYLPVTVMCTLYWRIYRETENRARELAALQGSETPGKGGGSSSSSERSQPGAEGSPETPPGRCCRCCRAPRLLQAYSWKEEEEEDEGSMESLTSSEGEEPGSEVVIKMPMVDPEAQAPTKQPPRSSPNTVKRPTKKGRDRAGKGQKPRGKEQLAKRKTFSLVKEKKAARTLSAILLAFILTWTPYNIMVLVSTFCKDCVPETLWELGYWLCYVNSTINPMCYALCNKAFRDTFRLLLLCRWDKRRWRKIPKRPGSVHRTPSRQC
Procedure, shortened: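 Compounds were tested at 15 concentrations in three independent runs. Dye-loaded CHRM1-CHO cells were exposed 5 min at room temperature before stimulation by acetylcholine added at 50nM. Intracellular calcium was read kinetically on FDSS for 3 min.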

[10] = molecular target: Muscarinic acetylcholine receptor M1 (Homo sapiens) (UniProt P11229); test: Cholinergic receptor muscarinic 1 (CHRM1) small molecule agonists, cell-based qHTS assay (AID 1963589); further: nearly all actives have a fitted effect of over 35% in size
Procedure, shortened: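 Homogeneous fluorescence calcium flux, agonist mode. Human M1-expressing CHO cells; compound dosed at 15 concentrations, three independent runs; signal sampled every 1 sec.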

[11] = cAMP Responsive Elements (CRE) small molecule antagonists, cell-based qHTS assay (AID 1963591; active means well fitted inhibition curve with a large enough effect in the signal ratio in the repeat runs, not every such curve was filed as active; the % refers to the signal ratio)
Procedure, shortened: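 First, CRE-bla HEK293T cells settled 18 h at 37 C. Next, compound and 0.25 uM final NKH477 were applied for 3 h. Last, LiveBLAzer B/G substrate was loaded for 2 h at room temperature.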

[12] = molecular target: Beta-2 adrenergic receptor (Homo sapiens) (UniProt P07550); test: Adrenergic beta2 receptor (ADRB2) small molecule antagonists, cell-based qHTS assay (AID 1963592); further: series mostly up to about 92 µM; nearly all actives have a fitted effect of over 50% in size
Chain of Beta-2 adrenergic receptor (Homo sapiens) (P07550 whole entry, looked up): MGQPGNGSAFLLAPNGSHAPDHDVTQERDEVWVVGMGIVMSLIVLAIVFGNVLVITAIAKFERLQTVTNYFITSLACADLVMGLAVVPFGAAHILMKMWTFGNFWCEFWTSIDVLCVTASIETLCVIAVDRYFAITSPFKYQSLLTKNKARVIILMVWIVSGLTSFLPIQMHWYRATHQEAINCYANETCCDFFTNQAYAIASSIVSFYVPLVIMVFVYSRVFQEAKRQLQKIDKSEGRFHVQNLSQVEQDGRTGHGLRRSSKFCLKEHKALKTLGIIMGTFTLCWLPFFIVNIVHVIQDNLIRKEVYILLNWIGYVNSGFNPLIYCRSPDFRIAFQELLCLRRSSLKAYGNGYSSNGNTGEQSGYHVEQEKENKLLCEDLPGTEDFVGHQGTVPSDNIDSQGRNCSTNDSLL
Procedure, shortened: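 Assay format: CHO-ADRB2 cells, 18-20hr seeding at 37C/5% CO2, then compound plus 1nM isoproterenol agonist mix for 0.5hr RT. Homogeneous time-resolved fluorescence cAMP detection after 1hr, expressed as 665/615 nm ratio.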

[13] = molecular target: Beta-2 adrenergic receptor (Homo sapiens) (UniProt P07550); test: Adrenergic beta2 receptor (ADRB2) small molecule agonists, cell-based qHTS assay (AID 1963593);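 further: CHO cells stably overexpressing human ADRB2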
Procedure, shortened: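 CHO cells stably over-expressing ADRB2 were plated overnight at 37C, then dosed with compounds plus a stimulation mix containing 100uM IBMX and 25uM Ro-20-1724 for 0.5hr at room temperature. cAMP was measured by HTRF competition, 1hr.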

[14] = molecular target: D(2) dopamine receptor (Homo sapiens) (UniProt P14416); test: Dopamine D2 receptor (DRD2) small molecule agonists, cell-based qHTS assay (AID 1963594); further: nearly all actives have a fitted effect of over 35% in size
Chain of D(2) dopamine receptor (Homo sapiens) (P14416 whole entry, looked up): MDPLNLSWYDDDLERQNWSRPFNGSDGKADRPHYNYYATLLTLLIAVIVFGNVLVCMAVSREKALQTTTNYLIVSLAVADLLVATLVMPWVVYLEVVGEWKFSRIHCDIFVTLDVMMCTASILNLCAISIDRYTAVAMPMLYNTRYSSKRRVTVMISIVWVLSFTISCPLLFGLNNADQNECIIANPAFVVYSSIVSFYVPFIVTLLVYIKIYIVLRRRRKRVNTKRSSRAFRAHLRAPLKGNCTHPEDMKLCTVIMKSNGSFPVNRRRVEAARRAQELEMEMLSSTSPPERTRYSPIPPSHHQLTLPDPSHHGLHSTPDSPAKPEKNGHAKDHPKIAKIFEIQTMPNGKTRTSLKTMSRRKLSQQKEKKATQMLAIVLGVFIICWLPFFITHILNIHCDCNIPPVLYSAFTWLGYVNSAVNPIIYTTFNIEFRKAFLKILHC
Procedure, shortened: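 HEK293 cells stably expressing DRD2 were cultured 24 h at 37 C, then given Ro20-1724 (0.1 mM final) and compounds for 10 min at room temperature. NKH477 (200nM) was then added for 30 min. cAMP was read by HTRF.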

[15] = molecular target: D(2) dopamine receptor (Homo sapiens) (UniProt P14416); test: Dopamine D2 receptor (DRD2) small molecule antagonists, cell-based qHTS assay (AID 1963595; active means well fitted inhibition curve with a large enough effect in the signal ratio in the repeat runs, with a control signal flat; the % refers to the signal ratio; further: potency means the concentration at half of the fitted maximal effect)
Procedure, shortened: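 Readout: HTRF cAMP, cAMP-d2 competing with cellular cAMP for anti-cAMP cryptate, read after 1 h. Cells: DRD2-HEK293. Conditions: 0.1 mM Ro20-1724, 12 nM quinpirole, 200 nM NKH477, 30 min RT.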

[16] = cAMP Responsive Elements (CRE) small molecule agonists, cell-based qHTS assay (AID 1963590)
Procedure, shortened: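 HEK 293T cells stably bearing CRE-bla were plated at 2,000 cells per well and rested 18 h. Compounds, positive controls or DMSO were added for 3 h at 37 C. LiveBLAzer B/G substrate was then loaded for 2 h at room temperature.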

[17] = p53 small molecule agonists, cell-based qHTS assay with human liver microsomes: qHTS cell viability counter screen (AID 1963579); further: nearly all actives have a fitted effect of over 45% in size
Procedure, shortened: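 Metabolically activated exposure: compounds, human liver microsomes and NADPH (0.5 mg/mL final apiece) were added to p53RE-bla cells seeded 5 h earlier, left 16 h at 37 C, and then assessed for viability by CellTiter-Glo luminescence.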

[18] = p53 small molecule agonists, cell-based qHTS assay (AID 1963582; active means well fitted activation curve with a large enough effect in the signal ratio in the repeat runs, not every such curve was filed as active; the % refers to the signal ratio)
Procedure, shortened: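 16 h compound exposure (37 C) of p53 response element–bla cells, preceded by 5 h recovery at 37 C/5% CO2; read-out via LiveBLAzer B/G FRET substrate, 2 h RT, fluorescence intensity.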

Measured: Potency

S=C(S)NCCNC(=S)S
inactive: [1] | [2] | [3] | [4] | [5] | [6] | [7] | [8] | [9] | [10] | [11] | [12] | [13] | [14] | [15]

CC(C)NC(=O)NC(C)C
inactive: [1] | [2] | [3] | [4] | [5] | [6] | [7] | [8] | [9] | [10] | [16] | [11] | [12] | [14] | [15]

Nc1nc(-c2ccccc2)cs1
inactive: [1] | [2] | [3] | [4] | [17] | [5] | [6] | [8] | [9] | [10] | [16] | [11] | [12] | [14] | [15]

CC(C)O
inactive: [1] | [2] | [3] | [4] | [17] | [6] | [7] | [8] | [9] | [10] | [11] | [12] | [14] | [15]

CC(=O)c1ccc2c(c1)N(CCCN(C)C)c1ccccc1S2
inactive: [1] | [2] | [3] | [4] | [17] | [18] | [8] | [10] | [16] | [11] | [12] | [14]
active: [7] 25.9 nM | [9] 410 nM | [15] 1680 nM

CCC(CC)Nc1ccc(C)c(C)c1
inactive: [1] | [2] | [3] | [4] | [5] | [6] | [7] | [8] | [9] | [10] | [11] | [12] | [14] | [15]

CC(C)(C)C(=O)CCc1ccc(Cl)cc1
inactive: [1] | [2] | [3] | [4] | [17] | [6] | [7] | [8] | [10] | [16] | [11] | [12] | [13] | [14]
